According to PubChem BioAssay:
Calls of active or inactive are those of the source. Unless noted, how the calls were made is not given here.

Experiments:
[1] = test system: XIP peptide (Xip251-270) binding; test: XIP fragment 251-270 binding compounds – biochemical, small-molecule microarray, fluorescence 635/667 nm, 0.1 µg/mL protein, primary screen (AID 1182); conditions: fluorescent protein binding, 635 nm, higher = more signal, called active from +8 up or from −8 down
XIP peptide (Xip251-270) = test: compounds binding XIP fragment 251-270 – biochemical, small-molecule microarray, fluorescence 635/667 nm, 0.5 µg/mL protein, primary screen (AID 1183); conditions: fluorescence 635 nm, higher = more signal
[2] = blood-stage malaria parasite viability loss – strain 3D7, DAPI fluorescence, 100 nL, primary screen (AID 1184);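 further: parasites grown inside human red blood cells in medium with human serum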; conditions: P. falciparum 3D7 growth, 3 d, higher = more signal
[3] = target: Homeobox protein Hox-A13 (Mus musculus) (UniProt Q62424); test: disruptors of Hoxa13 oligonucleotide interaction – biochemical, fluorescence polarization, labeled oligonucleotide, primary screen (AID 1185); conditions: Hoxa13:DNA binding, 15 min, higher = more signal, called active from +8 up or from −8 down
[4] = blockers of DNA damage checkpoint Chk1 activation – imaging, HeLa, hydroxyurea, phospho-Chk1 antibody, percent positive cells, primary screen (AID 1186); conditions: hydroxyurea-induced phospho-Chk1 immunofluorescence imaging, higher = more signal
[5] = blockers of DNA damage checkpoint Chk1 activation – imaging, HeLa, hydroxyurea, phospho-Chk1 nuclear intensity, primary screen (AID 1187); conditions: hydroxyurea-induced phospho-Chk1 immunofluorescence imaging, higher = more signal

Sequence of Homeobox protein Hox-A13 (Mus musculus) (Q62424 whole entry, looked up): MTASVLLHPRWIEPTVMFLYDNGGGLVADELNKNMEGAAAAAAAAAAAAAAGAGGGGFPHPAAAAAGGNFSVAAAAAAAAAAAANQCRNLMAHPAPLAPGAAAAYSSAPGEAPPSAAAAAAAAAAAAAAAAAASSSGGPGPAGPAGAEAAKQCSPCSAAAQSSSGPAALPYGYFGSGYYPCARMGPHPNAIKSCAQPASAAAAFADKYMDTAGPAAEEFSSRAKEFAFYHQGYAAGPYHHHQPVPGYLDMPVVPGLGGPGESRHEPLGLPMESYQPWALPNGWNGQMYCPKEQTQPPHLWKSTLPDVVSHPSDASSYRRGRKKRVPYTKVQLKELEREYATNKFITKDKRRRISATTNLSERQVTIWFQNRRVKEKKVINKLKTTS

| Compound | composite z-score [1] | composite z-score (XIP peptide (Xip251-270)) | z-score [2] | z-score [3] | z-score [4] | z-score [5] |
| --- | --- | --- | --- | --- | --- | --- |
| COc1ccc([Si](C)(C)[C@H]2[C@H](CC(=O)N3Cc4ccccc4C[C@H]3CO)O[C@@]3(C(=O)N(Cc4ccc(N5CCOC5=O)cc4)c4ccccc43)[C@@H]2C)cc1 | 1.61 (inactive) | 0.742 | -0.847 | -3.92 (inactive) | -0.719 (inactive) | -0.869 (inactive) |
| [N-]=[N+]=Nc1ccccc1[C@H]1OC(c2ccc(OCCCO)cc2)=N[C@@]1(Cc1ccccc1)C(=O)NCCN1CCOCC1 | 0.0125 (inactive) | 0.83 | -2.18 | -2.71 (inactive) | -0.116 (inactive) | 0.205 (inactive) |
| C=C[C@@H](CO)N(Cc1ccc(OC)cc1)S(=O)(=O)c1ccc(Br)cc1 | -0.798 (inactive) | -0.315 | -0.0153 | -3.98 (inactive) | -0.289 (inactive) | -0.157 (inactive) |
| O=c1cccc(-c2ccc([N+](=O)[O-])cc2)o1 | 0.164 (inactive) | -0.163 | -0.799 | -0.755 (inactive) | -0.419 (inactive) | -0.202 (inactive) |
| C=CC[C@]1(C(=O)N2CCCCC2)N=C(c2ccc(OCCCO)cc2)O[C@H]1c1ccccc1CN=[N+]=[N-] | 0.541 (inactive) | 0.652 | -2.57 | -3.9 (inactive) | -0.707 (inactive) | -1.06 (inactive) |
| CCOC(=O)C[C@H]1[C@H](OC(=O)c2ccc(C(=O)c3ccccc3)cc2)[C@@H](NC(=O)C2CCCCC2)c2cc(OCCCO)ccc2N1C(=O)c1ccc2ccccc2n1 | -0.482 (inactive) | 0.368 | -1.69 | -0.814 (inactive) | -0.739 (inactive) | -0.573 (inactive) |
| COCCOC(=O)N1C(=O)[C@@]2(c3cc(C#CCCO)ccc31)[C@H](C(=O)Nc1nc3ccccc3s1)[C@H]1C(=O)O[C@H](c3ccccc3)[C@H](c3ccccc3)N1[C@@H]2c1ccc(O)cc1 | 3.02 (inactive) | 0.765 | -1.45 | -3.01 (inactive) | -0.225 (inactive) | -0.445 (inactive) |
| C=CCC(OC(C)=O)[C@@H]1[C@@H](N(Cc2cccc3ccccc23)C(=O)Cc2ccc(OC)cc2)c2cc(OCCCO)ccc2N1C(=O)c1ccc(-c2ccccc2)cc1 (stereo partly specified) | 0.377 (inactive) | 0.309 | -2.3 | -1.94 (inactive) | 0.577 (inactive) | -0.13 (inactive) |
| NC(=O)[C@H]1[C@@H]2C(=O)O[C@@H](c3ccccc3)[C@@H](c3ccccc3)N2[C@@H](c2ccc(OCCO)cc2)[C@]12C(=O)Nc1ccc(C#CCCO)cc12 | 0.32 (inactive) | 0.357 | 0.358 | -4.68 (inactive) | -0.317 (inactive) | -0.838 (inactive) |
| COC(=O)[C@@]1(Cc2ccc(OC)cc2)[C@H]2c3cc(C(=O)N4CCCC4)n(CCO)c3C[C@H]2CN1C(=O)c1ccccc1 | 0.675 (inactive) | 0.643 | -1.72 | -5.06 (inactive) | 1.33 (inactive) | 0.404 (inactive) |
| CC1=C2[C@@H](CCc3ccccc3)OB(O)C[C@@H]2[C@@H]2C(=O)N(Cc3ccccc3)C(=O)[C@@H]2C1 | 0.291 (inactive) | 0.629 | 1.62 | -7.81 (inactive) | 0.235 (inactive) | 0.264 (inactive) |
| CN(C)C(=O)[C@]1(CCC(=O)OC(C)(C)C)N=C(c2ccc(OCCCO)cc2)O[C@@H]1c1ccccc1CN=[N+]=[N-] | 0.0464 (inactive) | 0.649 | -2.39 | -4.57 (inactive) | -0.165 (inactive) | 0.152 (inactive) |
| CCOC(=O)C1=C[C@@H](c2ccccc2)N(S(=O)(=O)c2ccc(C)cc2)[C@H]1c1ccc(OC)cc1 | 0.138 (inactive) | 0.599 | -1.84 | 0.842 (inactive) | -0.0622 (inactive) | -0.614 (inactive) |
| COC(=O)[C@@]1(Cc2ccc(OC)cc2)[C@H]2c3cc(C(=O)N4CCCC4)n(CCc4c[nH]c5ccc(O)cc45)c3C[C@H]2CN1C(=O)c1ccccc1 | 0.903 (inactive) | 0.864 | -1.44 | -4.21 (inactive) | 0.336 (inactive) | 0.258 (inactive) |
| NCCCCCNC(=O)[C@H]1C[C@H]2C(=O)N3CCC[C@H]3C(=O)N2[C@H]1c1cccc(OCCO)c1 | 1.19 (inactive) | 0.707 | -1.24 | -2.47 (inactive) | -0.0667 (inactive) | 0.53 (inactive) |
| CCOC(=O)C[C@H]1[C@H](OC(=O)Cc2ccc3c(c2)OCO3)[C@@H](NC(=O)c2ccc3ccccc3n2)c2cc(OCCCO)ccc2N1C(=O)c1ccccc1 | 0.269 (inactive) | 0.256 | -1.03 | -2.41 (inactive) | -0.705 (inactive) | -0.277 (inactive) |
| CO[C@H]1O[C@H](CO)[C@@H](OC(=O)CCc2ccccc2)[C@@H]2OC(=O)[C@@H](Cc3ccccc3)C/C=C/C[C@H](Cc3ccccc3)C(=O)O[C@@H]12 | -0.315 (inactive) | 0.506 | -0.655 | -3.06 (inactive) | -0.682 (inactive) | -0.379 (inactive) |
| CCOC(=O)C[C@H]1[C@H](OC(=O)c2ccccc2-c2ccccc2)[C@@H](NC(=O)c2ccc3ccccc3c2)c2cc(OCCCO)ccc2N1C(=O)c1ccccc1 | -0.323 (inactive) | 0.306 | -1.72 | -2.39 (inactive) | 0.185 (inactive) | 0.361 (inactive) |
| COC(=O)[C@@]1(Cc2ccccc2)[C@H]2c3cc(C(=O)N4CCCC4)n(CCc4ccccn4)c3C[C@H]2CN1C(=O)c1ccccc1 | 1.44 (inactive) | 0.663 | -1.25 | -5.78 (inactive) | 0.249 (inactive) | 0.491 (inactive) |
| CCCCC[C@H]1OC[C@@]23C=C(Br)[C@@H](CC12)[C@@]1(CO1)C3=O (stereo partly specified) | -0.311 (inactive) | -0.332 | 1.66 | -2.47 (inactive) | -0.556 (inactive) | -0.245 (inactive) |
| CCOC(=O)C1=C[C@@H](C(C)C)N(S(=O)(=O)c2ccc(C)cc2)[C@H]1c1ccc(C(F)(F)F)cc1 | 0.438 (inactive) | 0.555 | -1.88 | -0.498 (inactive) | 0.389 (inactive) | 0.112 (inactive) |
| O=C1O[C@@H](c2ccccc2)[C@@H](c2ccccc2)N2[C@@H](c3ccc(OCCO)cc3)[C@]3(C(=O)Nc4ccc(C#CC5=CCCCC5)cc43)[C@@H](C(=O)NC[C@H](O)c3ccccc3)[C@H]12 | 0.127 (inactive) | 0.693 | -1.35 | 3.28 (inactive) | 0.27 (inactive) | 0.433 (inactive) |
| COCCCNC(=O)[C@@]1(CCC(=O)OC(C)(C)C)N=C(c2ccc(OCCCO)cc2)O[C@H]1c1ccccc1N=[N+]=[N-] | 3.51 (inactive) | 0.476 | -2.39 | -4.09 (inactive) | 0.739 (inactive) | 1.43 (inactive) |
| CCOC(=O)C[C@H]1[C@H](OC(=O)c2ccc(-c3ccccc3)cc2)[C@@H](NC(=O)CC(C)C)c2cc(OCCCO)ccc2N1C(=O)c1ccc2ccccc2n1 | -0.349 (inactive) | 0.381 | -0.459 | -2.19 (inactive) | 0.319 (inactive) | 0.571 (inactive) |
| C[N+](C)(C)CCCC[C@@H]1NC(=O)[C@@H]2C[C@H](C(=O)NCCCCCCN)[C@H](c3cccc(OCCO)c3)N2C1=O | 1.52 (inactive) | 0.771 | -0.133 | -3.34 (inactive) | -0.529 (inactive) | -0.386 (inactive) |
| O=C1OCCC/C=C\[C@H]2OC34C=CCN(c5ccc6ccccc6c5)C(=O)[C@H]3N(CCO)C(=O)[C@@H]4C12 (stereo partly specified) | 0.314 (inactive) | -1.38 | -1.05 | -5.35 (inactive) | -0.234 (inactive) | -0.0994 (inactive) |
